The record followed here is publication PMC7862700, “An all-to-all approach to the identification of sequence-specific readers for epigenetic DNA modifications on cytosine”.

What all share (assay): DAPPL (digital affinity profiling via proximity ligation, sequencing); 10 mM Tris-HCl pH 7.5, 50 mM NaCl, 1 mM DTT, 4% glycerol, room temperature, 30 min; GST-TFs on glutathione beads, 16-mer random dsDNA library, 0.1% formaldehyde crosslink after washing; high values mean tight binding
Test [1] deals with T1, FLI1 (Homo sapiens, UniProt Q01543 1-452).
T1 sequence: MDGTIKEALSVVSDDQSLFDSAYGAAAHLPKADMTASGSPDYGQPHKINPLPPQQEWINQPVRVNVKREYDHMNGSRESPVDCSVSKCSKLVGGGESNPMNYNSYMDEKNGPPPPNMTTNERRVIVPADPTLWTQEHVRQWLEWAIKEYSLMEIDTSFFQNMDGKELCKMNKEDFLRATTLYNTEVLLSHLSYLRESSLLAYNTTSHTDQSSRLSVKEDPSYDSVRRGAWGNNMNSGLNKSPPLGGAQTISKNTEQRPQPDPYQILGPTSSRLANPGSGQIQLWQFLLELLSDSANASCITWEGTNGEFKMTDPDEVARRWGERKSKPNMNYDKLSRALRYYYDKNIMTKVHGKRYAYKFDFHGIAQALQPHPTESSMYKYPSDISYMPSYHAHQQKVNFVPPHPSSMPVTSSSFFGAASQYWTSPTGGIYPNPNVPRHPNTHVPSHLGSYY
Particulars: protein: recombinant; tags: N-terminal GST; dsDNA, one strand shown. The method, boiled down:
(§1)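 Pools of DNA-barcoded human transcription factors, expressed in yeast as GST fusions on glutathione beads and combined with a tag-only sample, were incubated with 200 nmole of a 16-mer random double-stranded DNA library. Incubation took 30 min at room temperature in Tris/NaCl/DTT/glycerol buffer and was followed by washing, 0.1% formaldehyde crosslinking, proximity ligation (BsaI/T4 ligase, 1 h, 37 °C), PCR amplification and sequencing on an Illumina NextSeq500. Binding signal is the ratio of a hexamer's read frequency for a factor to its frequency for the tag-only sample.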

Test [2] deals with T2, ELK1 (Homo sapiens, UniProt P19419 1-428).
T2 sequence: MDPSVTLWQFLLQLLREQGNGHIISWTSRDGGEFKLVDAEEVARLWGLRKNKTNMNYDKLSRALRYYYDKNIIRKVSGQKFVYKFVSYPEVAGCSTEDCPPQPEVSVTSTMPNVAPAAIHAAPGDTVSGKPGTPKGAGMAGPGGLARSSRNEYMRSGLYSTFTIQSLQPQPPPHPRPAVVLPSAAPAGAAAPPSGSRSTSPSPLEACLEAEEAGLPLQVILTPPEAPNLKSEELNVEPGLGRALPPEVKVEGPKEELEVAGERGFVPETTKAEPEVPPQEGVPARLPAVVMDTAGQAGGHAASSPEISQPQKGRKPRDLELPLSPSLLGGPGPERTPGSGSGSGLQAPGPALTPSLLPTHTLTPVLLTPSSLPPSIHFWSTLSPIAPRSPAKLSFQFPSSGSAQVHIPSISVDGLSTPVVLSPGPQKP
Particulars: protein: recombinant; tags: N-terminal GST; dsDNA, one strand shown. In outline:
as §1

Test [3] deals with T3, GABPA (Homo sapiens, UniProt Q06546 1-454).
T3 sequence: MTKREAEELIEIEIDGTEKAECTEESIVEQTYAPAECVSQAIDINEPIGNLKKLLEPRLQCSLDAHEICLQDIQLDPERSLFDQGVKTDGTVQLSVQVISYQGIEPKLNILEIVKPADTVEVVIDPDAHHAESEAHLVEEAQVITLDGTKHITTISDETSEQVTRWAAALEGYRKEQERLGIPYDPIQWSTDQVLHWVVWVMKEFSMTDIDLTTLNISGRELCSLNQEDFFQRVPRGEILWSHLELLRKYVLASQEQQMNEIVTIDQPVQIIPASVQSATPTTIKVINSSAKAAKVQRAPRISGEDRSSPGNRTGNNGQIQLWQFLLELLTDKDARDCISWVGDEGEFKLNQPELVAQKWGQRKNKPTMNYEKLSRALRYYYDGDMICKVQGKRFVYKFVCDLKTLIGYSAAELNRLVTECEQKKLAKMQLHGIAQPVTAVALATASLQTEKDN
Particulars: protein: recombinant; tags: N-terminal GST; dsDNA, one strand shown. The method, boiled down:
as §1

The target in test [4] is T4, ERG (Homo sapiens, UniProt P11308 1-479).
T4 sequence: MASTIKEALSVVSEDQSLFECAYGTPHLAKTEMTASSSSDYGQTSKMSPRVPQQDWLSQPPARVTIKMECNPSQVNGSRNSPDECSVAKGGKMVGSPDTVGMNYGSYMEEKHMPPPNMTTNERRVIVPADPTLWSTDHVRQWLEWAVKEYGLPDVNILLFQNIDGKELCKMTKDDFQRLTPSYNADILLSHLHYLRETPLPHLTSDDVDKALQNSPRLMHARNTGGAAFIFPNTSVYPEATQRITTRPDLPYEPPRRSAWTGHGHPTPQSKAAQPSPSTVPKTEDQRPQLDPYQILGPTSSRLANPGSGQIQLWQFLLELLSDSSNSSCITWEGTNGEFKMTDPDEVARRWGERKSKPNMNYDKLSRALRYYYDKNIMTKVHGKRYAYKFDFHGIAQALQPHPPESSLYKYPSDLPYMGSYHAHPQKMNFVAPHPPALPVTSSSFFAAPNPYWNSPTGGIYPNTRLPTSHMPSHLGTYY
To be noted: protein: recombinant; tags: N-terminal GST; dsDNA, one strand shown. In outline:
as §1

Test [5] has as its target ELF1 (Homo sapiens, UniProt P32519 1-619). Particulars: protein: recombinant; tags: N-terminal GST; dsDNA, one strand shown. In outline: as §1
The target of test [6] is T5, EHF (Homo sapiens, UniProt Q9NZC4 1-300).
T5 sequence: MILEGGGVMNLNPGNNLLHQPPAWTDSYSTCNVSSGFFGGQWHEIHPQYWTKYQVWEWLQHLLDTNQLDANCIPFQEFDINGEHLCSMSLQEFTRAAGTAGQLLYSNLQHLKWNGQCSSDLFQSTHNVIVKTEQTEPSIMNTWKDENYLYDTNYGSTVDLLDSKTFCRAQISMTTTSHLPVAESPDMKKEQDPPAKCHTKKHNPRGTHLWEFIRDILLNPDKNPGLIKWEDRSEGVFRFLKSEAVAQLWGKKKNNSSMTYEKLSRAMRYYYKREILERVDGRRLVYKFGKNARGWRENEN
To be noted: protein: recombinant; tags: N-terminal GST; dsDNA, one strand shown. The method, boiled down:
as §1

Test [7] deals with SPI1 (Homo sapiens, UniProt P17947 1-270). Particulars: protein: recombinant; tags: N-terminal GST; dsDNA, one strand shown. In outline: as §1
For test [8], the target named is SPIB (Homo sapiens, UniProt Q01892 1-262). Particulars: protein: recombinant; tags: N-terminal GST; dsDNA, one strand shown. The method, boiled down: as §1
Test [9] deals with T6, ELK3 (Homo sapiens, UniProt P41970 1-407).
T6 sequence: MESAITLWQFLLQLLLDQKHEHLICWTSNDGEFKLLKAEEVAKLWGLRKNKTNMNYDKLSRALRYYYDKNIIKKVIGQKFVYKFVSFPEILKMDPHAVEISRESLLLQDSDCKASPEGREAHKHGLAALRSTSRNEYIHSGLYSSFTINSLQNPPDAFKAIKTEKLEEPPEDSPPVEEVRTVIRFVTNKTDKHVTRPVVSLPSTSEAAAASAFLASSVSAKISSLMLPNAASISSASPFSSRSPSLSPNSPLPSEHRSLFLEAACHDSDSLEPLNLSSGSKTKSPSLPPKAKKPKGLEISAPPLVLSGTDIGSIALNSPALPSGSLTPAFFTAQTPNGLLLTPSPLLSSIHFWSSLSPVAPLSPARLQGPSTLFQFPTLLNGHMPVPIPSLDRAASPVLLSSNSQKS
Particulars: protein: recombinant; tags: N-terminal GST; dsDNA, one strand shown. The method, boiled down:
as §1

In test [10] the target is T7, FEV (Homo sapiens, UniProt Q99581 1-238).
T7 sequence: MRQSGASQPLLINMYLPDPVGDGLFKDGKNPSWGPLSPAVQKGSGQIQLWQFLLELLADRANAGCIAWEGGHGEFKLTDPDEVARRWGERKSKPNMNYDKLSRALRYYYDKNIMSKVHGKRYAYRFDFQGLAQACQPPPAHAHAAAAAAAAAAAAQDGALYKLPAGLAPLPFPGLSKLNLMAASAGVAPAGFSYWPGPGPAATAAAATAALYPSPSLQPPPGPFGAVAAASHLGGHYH
To be noted: protein: recombinant; tags: N-terminal GST; dsDNA, one strand shown. The method, boiled down:
as §1

For test [11], the target named is ETV5 (Homo sapiens, UniProt P41161 1-510). Particulars: protein: recombinant; tags: N-terminal GST; dsDNA, one strand shown. The method, boiled down:
as §1

In test [12] the target is HSF1 (Homo sapiens, UniProt Q00613 1-529). To be noted: protein: recombinant; tags: N-terminal GST; chain copies: 3; dsDNA, one strand shown. In outline: as §1
The target of test [13] is T8, SPIC (Homo sapiens, UniProt Q8N5J4 1-248).
T8 sequence: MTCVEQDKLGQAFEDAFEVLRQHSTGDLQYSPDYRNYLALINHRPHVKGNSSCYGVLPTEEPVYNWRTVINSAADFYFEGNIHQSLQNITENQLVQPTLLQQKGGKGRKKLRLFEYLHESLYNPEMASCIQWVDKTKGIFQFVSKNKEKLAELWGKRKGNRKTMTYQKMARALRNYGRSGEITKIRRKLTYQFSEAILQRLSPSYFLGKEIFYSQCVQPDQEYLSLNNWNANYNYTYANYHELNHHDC
To be noted: protein: recombinant; tags: N-terminal GST; dsDNA, one strand shown. In outline: as §1

The target of test [14] is ELF4 (Homo sapiens, UniProt Q99607 1-663). Particulars: protein: recombinant; tags: N-terminal GST; dsDNA, one strand shown. The method, boiled down: as §1
The target in test [15] is T9, ELK4 (Homo sapiens, UniProt P28324-2 1-405).
T9 sequence: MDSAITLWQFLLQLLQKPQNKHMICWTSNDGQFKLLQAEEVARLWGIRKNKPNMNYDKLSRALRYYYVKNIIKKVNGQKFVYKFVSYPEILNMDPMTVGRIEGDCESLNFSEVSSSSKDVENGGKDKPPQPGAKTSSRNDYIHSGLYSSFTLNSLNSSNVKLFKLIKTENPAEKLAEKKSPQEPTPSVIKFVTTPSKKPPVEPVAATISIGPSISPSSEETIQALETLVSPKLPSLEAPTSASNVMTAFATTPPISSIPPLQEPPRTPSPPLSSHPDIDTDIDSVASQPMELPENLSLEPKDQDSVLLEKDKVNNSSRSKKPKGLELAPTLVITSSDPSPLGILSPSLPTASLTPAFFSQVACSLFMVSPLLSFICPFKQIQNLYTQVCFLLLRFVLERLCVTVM
To be noted: protein: recombinant; tags: N-terminal GST; dsDNA, one strand shown. The method, boiled down: as §1

The target in test [16] is T10, ETV2 (Homo sapiens, UniProt O00321 1-342).
T10 sequence: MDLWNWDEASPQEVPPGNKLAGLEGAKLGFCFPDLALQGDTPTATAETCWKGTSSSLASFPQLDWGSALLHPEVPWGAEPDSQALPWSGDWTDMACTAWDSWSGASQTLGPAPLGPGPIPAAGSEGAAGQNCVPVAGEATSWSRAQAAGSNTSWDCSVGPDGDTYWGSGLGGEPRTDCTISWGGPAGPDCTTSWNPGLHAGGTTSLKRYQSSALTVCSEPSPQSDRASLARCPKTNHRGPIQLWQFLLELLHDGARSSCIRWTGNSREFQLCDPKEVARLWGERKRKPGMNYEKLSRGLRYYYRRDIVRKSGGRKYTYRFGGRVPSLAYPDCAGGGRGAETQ
To be noted: protein: recombinant; tags: N-terminal GST; dsDNA, one strand shown. The method, boiled down:
as §1

Test [17] deals with T11, ELF3 (Homo sapiens, UniProt P78545 1-371).
T11 sequence: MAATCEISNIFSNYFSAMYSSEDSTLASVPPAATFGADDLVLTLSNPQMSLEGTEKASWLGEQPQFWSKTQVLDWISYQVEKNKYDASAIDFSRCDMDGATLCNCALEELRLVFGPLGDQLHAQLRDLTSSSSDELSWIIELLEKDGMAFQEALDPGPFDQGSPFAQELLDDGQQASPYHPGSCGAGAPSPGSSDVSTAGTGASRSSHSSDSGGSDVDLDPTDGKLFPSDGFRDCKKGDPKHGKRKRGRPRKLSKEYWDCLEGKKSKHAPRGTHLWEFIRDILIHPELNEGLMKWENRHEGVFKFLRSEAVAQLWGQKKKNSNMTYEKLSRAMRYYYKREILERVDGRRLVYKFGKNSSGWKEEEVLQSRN
To be noted: protein: recombinant; tags: N-terminal GST; dsDNA, one strand shown. In outline:
as §1

In test [18] the target is CRX (Homo sapiens, UniProt O43186 1-299). To be noted: protein: recombinant; tags: N-terminal GST; dsDNA, one strand shown. The method, boiled down: as §1
In test [19] the target is ETV1 (Homo sapiens, UniProt P50549 1-477). To be noted: protein: recombinant; tags: N-terminal GST; dsDNA, one strand shown. The method, boiled down: as §1
Chain of ETV1 (P50549 whole entry): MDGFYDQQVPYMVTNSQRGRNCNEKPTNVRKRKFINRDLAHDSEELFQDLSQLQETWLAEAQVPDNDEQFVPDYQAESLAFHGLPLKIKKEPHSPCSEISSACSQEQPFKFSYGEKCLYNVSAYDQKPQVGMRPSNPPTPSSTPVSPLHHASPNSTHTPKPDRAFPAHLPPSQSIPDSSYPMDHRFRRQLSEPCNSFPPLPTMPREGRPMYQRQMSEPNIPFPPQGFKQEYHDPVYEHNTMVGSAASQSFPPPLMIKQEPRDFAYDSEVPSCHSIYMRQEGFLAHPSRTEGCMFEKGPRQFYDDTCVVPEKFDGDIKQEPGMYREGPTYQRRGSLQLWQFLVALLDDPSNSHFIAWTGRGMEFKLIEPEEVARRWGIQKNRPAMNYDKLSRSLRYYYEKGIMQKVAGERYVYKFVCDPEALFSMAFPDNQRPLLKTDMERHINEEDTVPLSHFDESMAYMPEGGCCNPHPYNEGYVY

Chain of HSF1 (Q00613 whole entry): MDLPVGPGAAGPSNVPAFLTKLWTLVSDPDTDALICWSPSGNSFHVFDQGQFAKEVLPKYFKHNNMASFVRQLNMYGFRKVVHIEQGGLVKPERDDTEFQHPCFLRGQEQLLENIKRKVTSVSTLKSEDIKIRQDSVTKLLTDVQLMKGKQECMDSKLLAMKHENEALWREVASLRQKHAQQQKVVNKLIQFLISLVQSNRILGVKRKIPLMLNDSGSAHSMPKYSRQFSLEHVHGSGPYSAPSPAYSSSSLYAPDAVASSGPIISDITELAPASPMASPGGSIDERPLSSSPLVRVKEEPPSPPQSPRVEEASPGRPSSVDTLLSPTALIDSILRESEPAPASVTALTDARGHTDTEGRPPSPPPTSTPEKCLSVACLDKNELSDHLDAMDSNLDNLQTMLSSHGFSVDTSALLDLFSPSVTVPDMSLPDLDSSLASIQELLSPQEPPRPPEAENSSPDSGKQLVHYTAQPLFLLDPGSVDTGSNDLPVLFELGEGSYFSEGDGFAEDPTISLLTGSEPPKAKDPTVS
Chain of CRX (O43186 whole entry): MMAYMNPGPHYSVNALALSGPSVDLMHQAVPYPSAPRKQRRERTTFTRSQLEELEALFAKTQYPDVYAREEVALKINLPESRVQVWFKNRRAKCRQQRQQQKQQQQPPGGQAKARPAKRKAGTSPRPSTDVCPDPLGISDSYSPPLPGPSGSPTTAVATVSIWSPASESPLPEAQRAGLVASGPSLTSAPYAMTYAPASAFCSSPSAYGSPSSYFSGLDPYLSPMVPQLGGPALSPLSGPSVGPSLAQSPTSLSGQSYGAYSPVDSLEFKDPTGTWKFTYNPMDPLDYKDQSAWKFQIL
Chain of ELF4 (Q99607 whole entry): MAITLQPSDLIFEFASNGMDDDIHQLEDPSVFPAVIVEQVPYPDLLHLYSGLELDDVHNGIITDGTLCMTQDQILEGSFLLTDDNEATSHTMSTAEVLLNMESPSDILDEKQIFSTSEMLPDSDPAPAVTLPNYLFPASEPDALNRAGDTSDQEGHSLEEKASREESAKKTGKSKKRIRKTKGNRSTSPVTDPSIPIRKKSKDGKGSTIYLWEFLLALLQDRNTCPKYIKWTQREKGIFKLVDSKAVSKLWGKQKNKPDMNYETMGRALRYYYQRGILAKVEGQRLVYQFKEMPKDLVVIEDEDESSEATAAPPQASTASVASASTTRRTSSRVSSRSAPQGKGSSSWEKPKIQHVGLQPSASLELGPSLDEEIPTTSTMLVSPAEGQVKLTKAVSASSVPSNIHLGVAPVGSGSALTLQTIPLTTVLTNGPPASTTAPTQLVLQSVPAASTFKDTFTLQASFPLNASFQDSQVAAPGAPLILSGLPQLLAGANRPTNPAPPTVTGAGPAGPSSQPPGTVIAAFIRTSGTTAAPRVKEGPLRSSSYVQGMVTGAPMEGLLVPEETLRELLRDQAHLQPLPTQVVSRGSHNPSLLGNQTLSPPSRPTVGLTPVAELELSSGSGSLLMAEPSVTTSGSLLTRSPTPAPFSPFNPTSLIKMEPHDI
Chain of ETV5 (P41161 whole entry): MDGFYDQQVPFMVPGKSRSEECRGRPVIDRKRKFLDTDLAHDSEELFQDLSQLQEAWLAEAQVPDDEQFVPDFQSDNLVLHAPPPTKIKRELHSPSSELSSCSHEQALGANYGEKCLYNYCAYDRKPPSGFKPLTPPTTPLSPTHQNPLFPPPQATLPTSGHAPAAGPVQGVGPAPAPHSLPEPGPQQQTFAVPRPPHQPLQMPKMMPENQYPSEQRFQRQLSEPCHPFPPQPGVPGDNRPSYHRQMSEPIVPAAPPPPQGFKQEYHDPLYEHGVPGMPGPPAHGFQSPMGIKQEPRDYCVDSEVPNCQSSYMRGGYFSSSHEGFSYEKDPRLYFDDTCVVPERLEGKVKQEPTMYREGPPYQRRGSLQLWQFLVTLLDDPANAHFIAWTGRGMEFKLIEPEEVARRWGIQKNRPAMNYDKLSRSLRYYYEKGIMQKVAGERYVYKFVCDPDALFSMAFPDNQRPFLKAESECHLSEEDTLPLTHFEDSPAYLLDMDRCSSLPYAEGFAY
Chain of SPIB (Q01892 whole entry): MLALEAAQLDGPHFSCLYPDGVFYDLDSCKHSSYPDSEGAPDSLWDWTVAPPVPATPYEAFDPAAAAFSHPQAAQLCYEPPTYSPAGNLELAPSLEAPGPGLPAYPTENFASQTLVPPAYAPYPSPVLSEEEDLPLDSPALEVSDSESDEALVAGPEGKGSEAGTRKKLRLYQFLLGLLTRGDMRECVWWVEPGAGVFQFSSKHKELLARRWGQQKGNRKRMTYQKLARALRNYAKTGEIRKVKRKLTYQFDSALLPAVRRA
Chain of ELF1 (P32519 whole entry): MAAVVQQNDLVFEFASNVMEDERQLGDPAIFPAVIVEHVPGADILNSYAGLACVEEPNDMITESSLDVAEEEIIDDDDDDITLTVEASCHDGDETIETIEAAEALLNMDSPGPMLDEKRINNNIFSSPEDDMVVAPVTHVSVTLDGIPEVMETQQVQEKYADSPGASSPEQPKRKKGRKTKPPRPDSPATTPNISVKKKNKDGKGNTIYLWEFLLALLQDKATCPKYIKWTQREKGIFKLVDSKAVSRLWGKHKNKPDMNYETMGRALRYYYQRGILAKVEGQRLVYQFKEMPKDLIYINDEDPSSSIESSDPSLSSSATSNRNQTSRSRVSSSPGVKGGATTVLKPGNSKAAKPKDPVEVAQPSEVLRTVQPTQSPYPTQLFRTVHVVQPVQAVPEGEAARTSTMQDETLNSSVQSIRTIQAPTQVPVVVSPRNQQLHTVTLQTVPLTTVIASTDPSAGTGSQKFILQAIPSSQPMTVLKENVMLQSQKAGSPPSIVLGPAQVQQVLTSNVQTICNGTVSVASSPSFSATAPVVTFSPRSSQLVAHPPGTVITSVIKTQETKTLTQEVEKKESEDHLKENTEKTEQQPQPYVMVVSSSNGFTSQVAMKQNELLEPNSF

As for TATTGC, the binding signal in test [1] is 1.39 fold enrichment (6-mer frequency, TF over GST control); in test [2], 1.33 fold enrichment (6-mer frequency, TF over GST control); in test [3], 1.44 fold enrichment (6-mer frequency, TF over GST control); in test [4], 1.31 fold enrichment (6-mer frequency, TF over GST control); in test [5] it was 1.41 fold enrichment (6-mer frequency, TF over GST control); in test [6], 1.3 fold enrichment (6-mer frequency, TF over GST control). The binding signal in [7] is 1.32 fold enrichment (6-mer frequency, TF over GST control); in test [8], 1.37 fold enrichment (6-mer frequency, TF over GST control); in test [9] it was 1.3 fold enrichment (6-mer frequency, TF over GST control); in [10], 1.33 fold enrichment (6-mer frequency, TF over GST control); in test [11], 1.34 fold enrichment (6-mer frequency, TF over GST control); in [12], 1.21 fold enrichment (6-mer frequency, TF over GST control). In addition, the binding signal is 1.5 fold enrichment (6-mer frequency, TF over GST control) in [13]; 1.41 fold enrichment (6-mer frequency, TF over GST control) in test [14]; 1.29 fold enrichment (6-mer frequency, TF over GST control) in [15]; 1.22 fold enrichment (6-mer frequency, TF over GST control) in test [16]; 1.2 fold enrichment (6-mer frequency, TF over GST control) in test [17]; 1.47 fold enrichment (6-mer frequency, TF over GST control) in [18]. Also, the binding signal in test [19] was 1.45 fold enrichment (6-mer frequency, TF over GST control).
